The source of these data is ChEMBL document CHEMBL1961873, “Compounds: GSK PKIS; Assays: Nanosyn kinase panel” (2012).

Molecules are shown by their SMILES.

Test [1] concerns the target Leukocyte tyrosine kinase receptor (Homo sapiens) (UniProt P29376). The following applies: at 1 µM.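 Further: each value is the mean inhibition of LTK.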
The target of test [2] is Tyrosine-protein kinase Lyn (Homo sapiens) (UniProt P07948). The following applies: at 0.1 µM.
For test [3] the target is unchanged. The following applies: at 1 µM.
For test [4] the target is unchanged. The conditions noted are these: at 0.1 µM. The source holds these as a separate data set.
The target is the same in test [5]. The following applies: at 1 µM. This is another data set of the same source.
Test [6] addresses T1, Tyrosine-protein kinase Mer (Homo sapiens) (UniProt Q12866).
T1 sequence (whole entry): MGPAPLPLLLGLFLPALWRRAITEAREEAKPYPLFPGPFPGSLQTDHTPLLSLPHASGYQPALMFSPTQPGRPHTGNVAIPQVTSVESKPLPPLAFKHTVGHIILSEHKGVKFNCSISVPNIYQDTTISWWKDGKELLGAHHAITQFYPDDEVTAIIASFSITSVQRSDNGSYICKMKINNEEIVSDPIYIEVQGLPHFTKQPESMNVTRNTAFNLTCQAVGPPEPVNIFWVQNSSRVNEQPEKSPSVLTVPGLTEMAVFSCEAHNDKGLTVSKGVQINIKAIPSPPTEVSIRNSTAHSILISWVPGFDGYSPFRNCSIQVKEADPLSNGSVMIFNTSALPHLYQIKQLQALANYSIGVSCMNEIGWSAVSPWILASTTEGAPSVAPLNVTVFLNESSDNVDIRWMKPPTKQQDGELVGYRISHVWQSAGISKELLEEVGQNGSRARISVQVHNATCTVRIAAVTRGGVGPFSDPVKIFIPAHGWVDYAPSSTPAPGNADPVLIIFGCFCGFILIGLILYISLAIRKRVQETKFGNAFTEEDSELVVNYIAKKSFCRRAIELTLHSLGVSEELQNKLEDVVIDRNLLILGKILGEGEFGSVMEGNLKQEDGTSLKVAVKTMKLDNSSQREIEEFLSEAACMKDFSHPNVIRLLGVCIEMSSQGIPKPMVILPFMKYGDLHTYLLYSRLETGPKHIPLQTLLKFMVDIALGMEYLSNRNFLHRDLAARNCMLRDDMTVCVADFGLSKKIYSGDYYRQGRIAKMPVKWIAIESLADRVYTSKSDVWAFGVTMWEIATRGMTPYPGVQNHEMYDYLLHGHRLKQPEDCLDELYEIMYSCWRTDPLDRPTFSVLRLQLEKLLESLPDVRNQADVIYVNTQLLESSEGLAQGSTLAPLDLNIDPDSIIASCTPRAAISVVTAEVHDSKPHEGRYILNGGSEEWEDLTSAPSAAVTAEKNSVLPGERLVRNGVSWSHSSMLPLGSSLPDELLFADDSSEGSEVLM
The conditions noted are these: at 0.1 µM.

Test [7] concerns the target T1, Tyrosine-protein kinase Mer (Homo sapiens). The following applies: at 1 µM.
The target in test [8] is Hepatocyte growth factor receptor (Homo sapiens) (UniProt P08581). The conditions noted are these: at 0.1 µM.
For test [9] the target is unchanged. The following applies: at 1 µM.
Test [10] concerns the target T2, Muscle, skeletal receptor tyrosine-protein kinase (Homo sapiens) (UniProt O15146).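 Further: values are mean inhibition of MuSK from the GSK PKIS kinase screening panel.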
T2 sequence (whole entry): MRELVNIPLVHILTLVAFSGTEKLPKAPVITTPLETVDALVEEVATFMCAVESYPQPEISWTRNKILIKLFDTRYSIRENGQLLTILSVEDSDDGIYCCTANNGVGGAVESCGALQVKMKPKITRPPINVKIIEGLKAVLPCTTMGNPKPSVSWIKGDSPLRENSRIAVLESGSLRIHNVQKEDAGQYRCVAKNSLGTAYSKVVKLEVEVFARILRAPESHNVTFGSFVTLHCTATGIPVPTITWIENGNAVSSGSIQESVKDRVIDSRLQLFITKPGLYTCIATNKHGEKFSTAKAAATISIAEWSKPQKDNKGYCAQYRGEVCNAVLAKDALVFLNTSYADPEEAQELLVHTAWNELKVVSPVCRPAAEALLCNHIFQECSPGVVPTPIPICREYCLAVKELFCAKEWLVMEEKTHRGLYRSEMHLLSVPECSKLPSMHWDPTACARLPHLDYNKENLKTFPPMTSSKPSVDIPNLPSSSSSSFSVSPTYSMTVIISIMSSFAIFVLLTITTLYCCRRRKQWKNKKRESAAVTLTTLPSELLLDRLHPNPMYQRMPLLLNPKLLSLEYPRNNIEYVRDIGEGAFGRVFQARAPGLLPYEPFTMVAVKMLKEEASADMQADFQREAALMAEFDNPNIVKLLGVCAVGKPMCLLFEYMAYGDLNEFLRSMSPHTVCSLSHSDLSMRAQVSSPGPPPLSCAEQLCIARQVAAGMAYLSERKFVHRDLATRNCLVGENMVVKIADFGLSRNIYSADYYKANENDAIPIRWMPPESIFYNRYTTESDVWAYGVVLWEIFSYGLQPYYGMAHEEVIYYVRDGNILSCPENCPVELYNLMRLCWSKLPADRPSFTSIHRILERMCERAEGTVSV
The following applies: at 0.1 µM.

Sequence of Leukocyte tyrosine kinase receptor (Homo sapiens) (P29376 whole entry): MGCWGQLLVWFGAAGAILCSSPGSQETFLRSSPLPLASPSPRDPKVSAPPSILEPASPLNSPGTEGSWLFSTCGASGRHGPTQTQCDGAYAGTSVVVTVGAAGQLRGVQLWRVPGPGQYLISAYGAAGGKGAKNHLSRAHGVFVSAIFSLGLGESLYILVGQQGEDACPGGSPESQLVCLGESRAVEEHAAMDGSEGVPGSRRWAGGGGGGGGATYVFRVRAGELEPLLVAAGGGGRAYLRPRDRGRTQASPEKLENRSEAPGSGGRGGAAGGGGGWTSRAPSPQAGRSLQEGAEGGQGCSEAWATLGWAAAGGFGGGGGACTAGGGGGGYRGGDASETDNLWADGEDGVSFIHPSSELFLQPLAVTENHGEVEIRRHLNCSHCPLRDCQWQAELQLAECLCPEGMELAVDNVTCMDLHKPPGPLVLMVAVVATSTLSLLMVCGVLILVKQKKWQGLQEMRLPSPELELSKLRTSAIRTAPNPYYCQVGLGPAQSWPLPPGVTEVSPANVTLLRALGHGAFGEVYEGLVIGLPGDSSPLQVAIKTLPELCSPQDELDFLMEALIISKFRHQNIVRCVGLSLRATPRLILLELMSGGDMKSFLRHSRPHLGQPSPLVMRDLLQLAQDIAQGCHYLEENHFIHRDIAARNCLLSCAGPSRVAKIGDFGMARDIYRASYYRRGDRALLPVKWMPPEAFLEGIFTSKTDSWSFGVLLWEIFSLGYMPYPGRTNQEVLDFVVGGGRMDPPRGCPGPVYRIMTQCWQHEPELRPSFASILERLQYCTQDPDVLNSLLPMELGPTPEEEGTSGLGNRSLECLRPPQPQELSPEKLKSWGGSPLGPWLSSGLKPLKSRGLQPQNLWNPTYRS
Sequence of Tyrosine-protein kinase Lyn (Homo sapiens) (P07948 2-512 limits assumed): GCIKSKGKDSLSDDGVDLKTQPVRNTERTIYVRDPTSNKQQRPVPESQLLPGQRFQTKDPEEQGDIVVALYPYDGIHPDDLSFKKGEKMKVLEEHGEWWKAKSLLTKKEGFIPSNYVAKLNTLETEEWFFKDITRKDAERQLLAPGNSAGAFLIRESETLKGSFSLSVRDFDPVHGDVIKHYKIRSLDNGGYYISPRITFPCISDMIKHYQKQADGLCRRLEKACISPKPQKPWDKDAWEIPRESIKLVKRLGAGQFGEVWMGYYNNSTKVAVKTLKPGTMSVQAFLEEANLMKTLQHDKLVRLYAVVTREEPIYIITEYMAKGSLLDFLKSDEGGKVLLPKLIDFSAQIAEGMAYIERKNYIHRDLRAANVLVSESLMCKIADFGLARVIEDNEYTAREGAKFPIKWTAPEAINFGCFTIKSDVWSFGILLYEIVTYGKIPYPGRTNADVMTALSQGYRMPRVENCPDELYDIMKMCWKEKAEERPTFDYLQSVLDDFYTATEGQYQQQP
Sequence of Hepatocyte growth factor receptor (Homo sapiens) (P08581 whole entry): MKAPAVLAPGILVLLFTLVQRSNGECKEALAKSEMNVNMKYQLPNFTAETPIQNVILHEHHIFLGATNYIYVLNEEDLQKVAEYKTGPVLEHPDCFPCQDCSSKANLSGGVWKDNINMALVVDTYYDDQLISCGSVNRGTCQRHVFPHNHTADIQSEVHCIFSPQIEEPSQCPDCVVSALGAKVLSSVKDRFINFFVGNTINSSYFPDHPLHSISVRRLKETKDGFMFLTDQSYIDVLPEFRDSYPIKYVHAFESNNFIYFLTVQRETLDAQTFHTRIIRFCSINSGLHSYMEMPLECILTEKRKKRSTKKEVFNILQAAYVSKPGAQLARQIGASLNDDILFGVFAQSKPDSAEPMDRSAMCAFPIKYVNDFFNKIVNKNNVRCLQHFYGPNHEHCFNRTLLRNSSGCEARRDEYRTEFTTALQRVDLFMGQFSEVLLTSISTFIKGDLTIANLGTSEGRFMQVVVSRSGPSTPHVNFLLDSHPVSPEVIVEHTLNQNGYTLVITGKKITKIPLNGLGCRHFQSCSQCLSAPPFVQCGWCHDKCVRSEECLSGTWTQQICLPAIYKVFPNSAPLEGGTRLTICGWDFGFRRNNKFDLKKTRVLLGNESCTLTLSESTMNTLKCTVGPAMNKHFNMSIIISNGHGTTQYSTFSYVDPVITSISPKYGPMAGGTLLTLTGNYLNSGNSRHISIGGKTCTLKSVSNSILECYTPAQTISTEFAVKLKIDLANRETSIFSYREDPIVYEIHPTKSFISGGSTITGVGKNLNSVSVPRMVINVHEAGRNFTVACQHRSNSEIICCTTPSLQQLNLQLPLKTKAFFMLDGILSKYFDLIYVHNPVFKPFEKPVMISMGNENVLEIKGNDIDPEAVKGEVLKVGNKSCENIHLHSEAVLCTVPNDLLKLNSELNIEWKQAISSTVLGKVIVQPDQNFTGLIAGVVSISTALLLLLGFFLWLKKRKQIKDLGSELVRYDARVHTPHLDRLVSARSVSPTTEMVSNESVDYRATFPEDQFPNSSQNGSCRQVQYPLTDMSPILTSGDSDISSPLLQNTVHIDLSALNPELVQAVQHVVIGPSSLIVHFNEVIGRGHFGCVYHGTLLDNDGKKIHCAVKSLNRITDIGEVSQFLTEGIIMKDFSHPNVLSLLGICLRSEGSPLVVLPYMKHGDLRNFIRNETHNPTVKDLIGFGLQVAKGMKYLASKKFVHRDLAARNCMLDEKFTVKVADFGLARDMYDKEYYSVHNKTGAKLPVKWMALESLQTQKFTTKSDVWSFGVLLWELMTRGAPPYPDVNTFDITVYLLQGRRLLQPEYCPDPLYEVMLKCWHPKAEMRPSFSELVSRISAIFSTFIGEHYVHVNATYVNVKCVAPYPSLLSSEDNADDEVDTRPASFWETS

With `COc1cc(C=NNc2ncnc3c2cnn3Cc2ccccc2)ccc1O`, the inhibition in test [1] is -1.02%; in [2] it was 7.35%; in test [3] it was 41.8%; in test [4], 3.91%; in test [5] it was 35.4%; in [6], 0.56%. The inhibition in [7] is 6.34%; in [8], -3.62%; in test [9], 7.19%; in test [10] it was -1.07%.

For `Nc1nonc1-c1nc2cnccc2n1C1CCCCC1`, the inhibition was 2.35% in test [1]; -2.05% in test [2]; 1.3% in test [3]; -1.46% in test [4]; -0.59% in test [5]; -0.72% in test [6]. In addition, the inhibition is 1.5% in [7], -2.89% in test [8], 7.05% in test [9] and -1.73% in test [10].

`Fc1ccc(-c2ncn(C3CCNCC3)c2-c2ccnc(Oc3ccccc3)n2)cc1`: the inhibition in test [1] was determined as 1.61%; in test [2] it was 2.38%; in [3], 2.64%; in test [4], 0.89%; in test [5], 1.56%; in test [6] it was 0.77%. The inhibition is 6.11% in test [7], 5.19% in [8], 0.34% in test [9] and 1.71% in test [10].

As for `Cc1cc(-c2ccco2)cc(C)c1/C=C/c1cncc(-c2nn[nH]n2)c1`, the inhibition was determined as 1.64% in test [1]; 1.98% in test [2]; 5.29% in test [3]; 2.99% in test [4]; 3.6% in [5]; 0.26% in test [6]. Further, the inhibition in [7] is 3.44%; in [8], 4.92%; in test [9], 3.8%; in test [10] it was -1.44%.

In the case of `COc1cccc(-n2ncc3c(N/N=C/c4ccncc4)ncnc32)c1`, the inhibition in [1] was determined as 6.38%; in [2], 49%; in [3], 87.5%; in test [4], 43.2%; in test [5] it was 85%; in [6] it was 6.35%. Also, the inhibition was determined as 39.2% in test [7], 18.9% in test [8], 49.5% in test [9] and 11.1% in test [10].

Consider `NS(=O)(=O)c1ccc(N/C=C2\C(=O)Nc3ccc4ncsc4c32)cc1`, for which the inhibition amounted to 10.4% in test [1]; 6.6% in test [2]; 28.3% in test [3]; 2.87% in test [4]; 22.1% in test [5]; 0.39% in test [6]. The inhibition in test [7] was 7.72%; in [8], 14.9%; in [9], 43.3%; in test [10], 11%.

With `NS(=O)(=O)c1ccc(-c2ccc3c(NC(=O)C4CC4)n[nH]c3c2)cc1`, the inhibition in test [1] is -0.4%; in test [2], 2.87%; in test [3], 3.71%; in test [4], 1.42%; in test [5], 3.29%; in test [6], 0.15%. Further, the inhibition in [7] is 4.26%; in test [8], -4.19%; in [9], 0.32%; in test [10], 3.88%.

Turning to `COc1cc2c(cc1Nc1nc(Nc3ccsc3C(N)=O)c3cc[nH]c3n1)N(C(=O)CN(C)C)CCC2`, the inhibition in [1] is 94.9%; in [2], 3.9%; in test [3] it was 5.94%; in test [4], 2.54%; in [5], 2.25%; in [6], 1.81%. In addition, the inhibition was 6.9% in [7], 6.76% in [8], 7.29% in test [9] and 3.98% in test [10].

In the case of `CCn1c(-c2nonc2N)nc2c(C#CCN)ncc(OCCCN)c21`, the inhibition in test [1] was -1.19%; in test [2], 0.47%; in [3] it was 2.24%; in test [4], 1.28%; in test [5], 0.49%; in [6] it was 0.13%. Further, the inhibition in test [7] was 0.01%; in [8] it was 0.78%; in [9] it was 4.36%; in [10], 2.41%.

As to `NC(=O)c1sc(-n2cnc3cc(C(F)(F)F)ccc32)cc1OCc1ccccc1Br`, the inhibition in test [1] was 4.03%; in test [2], 3.08%; in test [3] it was 4.62%; in [4], 2.14%; in test [5], 3.91%; in test [6], -1.59%. The inhibition was 4.52% in [7], -0.38% in test [8], 8.07% in [9] and 1.36% in test [10].

For the compound `COc1cccc(COc2cc(-n3cnc4ccccc43)sc2C(N)=O)c1`, the inhibition in test [1] was 2.93%; in [2], -0.93%; in [3] it was -1.31%; in test [4], -1.21%; in test [5] it was -1.14%; in test [6], -2.89%. In addition, the inhibition is -0.86% in test [7], 4.83% in test [8], 2.86% in [9] and -1.3% in test [10].

Take `CCn1c(-c2nonc2N)nc2c(C#CC(C)(C)O)ncc(OC[C@@H]3CCCN3)c21`: the inhibition in test [1] is 2.22%; in test [2] it was 2.35%; in test [3], 1.33%; in test [4], 1.2%; in test [5], 1.89%; in test [6], -0.41%. Besides, the inhibition in test [7] was -0.43%; in test [8] it was 5.01%; in test [9] it was 5.81%; in [10], -2.15%.

Turning to `CCn1c(-c2nonc2N)nc2c(C#CC(C)(C)O)ncc(OCC3CCNCC3)c21`, the inhibition in [1] amounted to 5.07%; in [2], 3.39%; in test [3], 7.23%; in test [4] it was 1.8%; in [5], 5.79%; in test [6], 1.17%. Moreover, the inhibition in test [7] is 1.7%; in [8], 1.64%; in test [9], 2.5%; in test [10], 4.04%.

As to `CCn1c(-c2nonc2N)nc2c(C#CC(C)(C)O)nc(O[C@@H](CN)c3ccccc3)cc21`, the inhibition in test [1] turned out to be 76.6%; in [2], 2.08%; in test [3], 22.1%; in test [4], 0.81%; in test [5], 16.8%; in [6], 0.05%. For the same compound, the inhibition in test [7] is 0.57%; in [8], 3.67%; in test [9], -0.12%; in test [10] it was -1.29%.

A word on the inhibition: it is the change of the read-out against control, counted positive when it falls.
